# Test results: article PMC11062922 (Nature Chemical Biology, 2023)
# Read-outs that look alike come from different tables or passages of the source.
# Assays:
# Design in all cases: species or system human, MV4-11 + K-562 + COLO205 + SK-N-BE2 + OVCAR-8
# [1] = test system: EGFR; conditions: read-out: apparent Kd, compound concentrations: 100 nM and 1000 nM (sheet 'Samples'), n = 1
# [2] = test system: PIK3CG; conditions: read-out: apparent Kd, compound concentrations: 100 nM and 1000 nM (sheet 'Samples'), n = 1
# [3] = test system: RIPK2; conditions: read-out: apparent Kd, compound concentrations: 100 nM and 1000 nM (sheet 'Samples'), n = 1
# [4] = test system: PIK3CD; conditions: read-out: apparent Kd, n = 1
# [5] = test system: FECH; conditions: read-out: apparent Kd; compound concentrations:100 nM and 1000 nM (sheet 'Samples'); n = 1
# [6] = test system: IARS; conditions: read-out: apparent Kd; compound concentrations:100 nM and 1000 nM (sheet 'Samples'); n = 1
# [7] = test system: NQO1; conditions: read-out: apparent Kd; compound concentrations:100 nM and 1000 nM (sheet 'Samples'); n = 1
# [8] = test system: PLK1; conditions: read-out: apparent Kd; compound concentrations:100 nM and 1000 nM (sheet 'Samples'); n = 1
# [9] = test system: TTN; conditions: read-out: apparent Kd, compound concentrations: 100 nM and 1000 nM (sheet 'Samples'), n = 1
# [10] = test system: FLT3; conditions: read-out: apparent Kd, compound concentrations: 100 nM and 1000 nM (sheet 'Samples'), n = 1
# [11] = test system: FLT4; conditions: read-out: apparent Kd, n = 1
# [12] = test system: LCK; conditions: read-out: apparent Kd; compound concentrations: 100 nM and 1000 nM (sheet 'Samples'), CATDS: 8.5117028494468894E-2; n = 1
# [13] = test system: MAP4K1; conditions: read-out: apparent Kd; compound concentrations: 100 nM and 1000 nM (sheet 'Samples'), CATDS: 0.115744032998791; n = 1
# [14] = test system: MAP4K2; conditions: read-out: apparent Kd; compound concentrations: 100 nM and 1000 nM (sheet 'Samples'), CATDS: 7.8376321207257696E-2; n = 1
# [15] = test system: MAP4K3; conditions: read-out: apparent Kd; compound concentrations: 100 nM and 1000 nM (sheet 'Samples'), CATDS: 7.2653483868183794E-2; n = 1
# [16] = test system: MAP4K5; conditions: read-out: apparent Kd; compound concentrations: 100 nM and 1000 nM (sheet 'Samples'), CATDS: 9.0249941941856496E-2; n = 1
# [17] = test system: RET; conditions: read-out: apparent Kd; compound concentrations: 100 nM and 1000 nM (sheet 'Samples'), CATDS: 0.14686027995557299; n = 1
# [18] = test system: TNIK; conditions: read-out: apparent Kd; compound concentrations: 100 nM and 1000 nM (sheet 'Samples'), CATDS: 6.8078386206779196E-2; n = 1
# [19] = test system: TNK1; conditions: read-out: apparent Kd; compound concentrations: 100 nM and 1000 nM (sheet 'Samples'), CATDS: 9.7568423036534901E-2; n = 1
# [20] = test system: GAK; conditions: read-out: apparent Kd, n = 1
# [21] = test system: MAP2K5; conditions: read-out: apparent Kd; compound concentrations:100 nM and 1000 nM (sheet 'Samples'); n = 1
# [22] = test system: SIK2; conditions: read-out: apparent Kd; compound concentrations:100 nM and 1000 nM (sheet 'Samples'); n = 1
# [23] = test system: SIK3; conditions: read-out: apparent Kd; compound concentrations:100 nM and 1000 nM (sheet 'Samples'); n = 1
# [24] = test system: ZAK; conditions: read-out: apparent Kd; compound concentrations:100 nM and 1000 nM (sheet 'Samples'); n = 1
# [25] = test system: RIPK3; conditions: read-out: apparent Kd; compound concentrations: 100 nM and 1000 nM (sheet 'Samples'), CATDS: 0.17836354308348701; n = 1
# [26] = test system: STK26; conditions: read-out: apparent Kd; compound concentrations: 100 nM and 1000 nM (sheet 'Samples'), CATDS: 0.187537130117577; n = 1
# [27] = test system: TTK; conditions: read-out: apparent Kd; compound concentrations: 100 nM and 1000 nM (sheet 'Samples'), CATDS: 0.15958246539429699; n = 1
# [28] = test system: NLK; conditions: read-out: apparent Kd; compound concentrations: 100 nM and 1000 nM (sheet 'Samples'), CATDS: 0.239785961160628; n = 1
# [29] = test system: STK10; conditions: read-out: apparent Kd; compound concentrations: 100 nM and 1000 nM (sheet 'Samples'), CATDS: 0.42195435963049299; n = 1
# [30] = test system: NUAK1; conditions: read-out: apparent Kd; compound concentrations: 100 nM and 1000 nM (sheet 'Samples'), CATDS: 0.245714515933597; n = 1
# [31] = test system: PLK4; conditions: read-out: apparent Kd; compound concentrations: 100 nM and 1000 nM (sheet 'Samples'), CATDS: 0.36168703025704801; n = 1
# [32] = test system: PTK2; conditions: read-out: apparent Kd; compound concentrations: 100 nM and 1000 nM (sheet 'Samples'), CATDS: 0.26626379457403998; n = 1
# [33] = test system: GSK3A; conditions: read-out: apparent Kd; compound concentrations:100 nM and 1000 nM (sheet 'Samples'); n = 1
# [34] = compound concentrations:100 nM and 1000 nM (sheet 'Samples')
structure (smiles),measurement,setting,value
Fc1cccc(COc2ccc(Nc3ncnc4sc(-c5ccc[nH]5)cc34)cc2Cl)c1 [GW707818B],potency estimated from few doses,[1]; CATDS: 1,1030 nM
COc1ccc2ncnc(Nc3ccc(OCc4ccccc4)cc3)c2c1.Cl [GI261520A],potency estimated from few doses,[1]; CATDS: 0.82087147453604603,67.2 nM
same,potency estimated from few doses,[2]; CATDS: 0.25285428644367502,1240 nM
same,potency estimated from few doses,[3]; CATDS: 0.26130568040748398,1100 nM
CC(=O)Nc1cccc(C#Cc2cncnc2Nc2ccc(OCc3cccc(F)c3)c(Cl)c2)n1 [GW794726X],potency estimated from few doses,[1]; CATDS: 0.81532426513796596,184 nM
same,potency estimated from few doses,[2]; CATDS: 0.36055601865019399,1440 nM
Cl.O=S(=O)(c1cccc(F)c1)c1ccc(Nc2ncnc3cc(Br)sc23)cc1Cl [GSK306886A],potency estimated from few doses,[1]; CATDS: 0.33527903035184697,1350 nM
same,potency estimated from few doses,"[4]; compound concentrations: 100 nM and 1000 nM (sheet 'Samples'), CATDS: 0.982888258017659",11.9 nM
COc1cc2ncn(-c3cc(OCc4ccc(S(C)(=O)=O)cc4)c(C(N)=O)s3)c2cc1OC [GW869979X],potency estimated from few doses,[5],2080 nM
same,potency estimated from few doses,[6],2020 nM
same,potency estimated from few doses,[7],2010 nM
same,potency estimated from few doses,[4]; [34],120 nM
same,potency estimated from few doses,[8],1110 nM
c1ccc(COc2ccc(Nc3ncnc4ccc(-c5ccco5)cc34)cc2)cc1 [GW284372X],potency estimated from few doses,[1]; CATDS: 0.410036232309059,781 nM
same,potency estimated from few doses,[9]; CATDS: 0.640536562241112,304 nM
Cl.c1ccc(Cn2ccc3cc(Nc4ncnc5ccccc45)ccc32)cc1 [GW275568A],potency estimated from few doses,[1]; CATDS: 1,82.9 nM
CN(c1ccc(NC(=O)Nc2ccc(OC(F)(F)F)cc2)cc1)c1ccnc(Nc2cccc(S(N)(=O)=O)c2)n1 [GW806742X],potency estimated from few doses,[10]; CATDS: 0.14801329572366401,336 nM
same,potency estimated from few doses,"[11]; compound concentrations: 100 nM and 1000 nM (sheet 'Samples'), CATDS: 0.285311181024344",122 nM
same,potency estimated from few doses,[12],1110 nM
same,potency estimated from few doses,[13],536 nM
same,potency estimated from few doses,[14],1420 nM
same,potency estimated from few doses,[15],1830 nM
same,potency estimated from few doses,[16],951 nM
same,potency estimated from few doses,[17],340 nM
same,potency estimated from few doses,[18],2360 nM
same,potency estimated from few doses,[19],783 nM
CNS(=O)(=O)c1ccc(N(C)C)c(Nc2ncnc3cc(OC)c(OC)cc23)c1 [GSK114],potency estimated from few doses,[20]; [34],28.1 nM
same,potency estimated from few doses,[21],12.7 nM
same,potency estimated from few doses,[22],639 nM
same,potency estimated from few doses,[23],1350 nM
same,potency estimated from few doses,[24],646 nM
c1ccc(Nc2ncc(-c3ccccc3)o2)cc1 [GW549390X],potency estimated from few doses,[10]; CATDS: 0.74599434863178504,273 nM
same,potency estimated from few doses,[9]; CATDS: 0.37600950025420299,1330 nM
CCS(=O)(=O)c1ccc(OC)c(Nc2ncc(-c3cccc(-c4ccccc4F)c3)o2)c1 [GW678313X],potency estimated from few doses,[11]; [34],423 nM
Cc1ccc2c(c1)/C(=N/Nc1ccc(S(N)(=O)=O)cc1)C(=O)N2 [GW275944X],potency estimated from few doses,[10]; CATDS: 0.260396984763757,809 nM
same,potency estimated from few doses,[25],1700 nM
same,potency estimated from few doses,[26],1520 nM
same,potency estimated from few doses,[27],2270 nM
same,potency estimated from few doses,[9]; CATDS: 0.25287309010543901,851 nM
COc1cc(Nc2ccnc3ccc(C(F)(F)F)cc23)cc(OC)c1OC [GW577382X],potency estimated from few doses,"[20]; compound concentrations: 100 nM and 1000 nM (sheet 'Samples'), CATDS: 0.42692129692206698",305 nM
same,potency estimated from few doses,[28],1230 nM
same,potency estimated from few doses,[3]; CATDS: 0.40204852474639502,340 nM
C#Cc1cccc(Nc2ncnc3cc(OCCOC)c(OCCOC)cc23)c1.Cl [GW459135A],potency estimated from few doses,"[20]; compound concentrations: 100 nM and 1000 nM (sheet 'Samples'), CATDS: 0.61346853975848203",949 nM
same,potency estimated from few doses,[29],2060 nM
CCC(=O)Nc1cccc(Oc2nc(Nc3ccc(N4CCN(C)CC4)cc3OC)ncc2Cl)c1 [WZ4003],potency estimated from few doses,"[20]; compound concentrations: 100 nM and 1000 nM (sheet 'Samples'), CATDS: 0.18485172893482499",1600 nM
same,potency estimated from few doses,[30],760 nM
same,potency estimated from few doses,[31],371 nM
same,potency estimated from few doses,[32],643 nM
O=C(Nc1n[nH]c2nc(-c3cccs3)c(Br)cc12)C1CC1 [SB-735297],potency estimated from few doses,[33],1290 nM
